For some assays here: Results with a measured potency or affinity are listed apart.

Design in all cases: scale not given: direction of the effect not stated beside the values
In experiment [1] the target is Protein translocase subunit SecA (Escherichia coli (strain K12)) (UniProt P10408). Put plainly: Assay to Identify E. coli SecA ATPase Inhibitors. As to conditions: 30 µM. Format: functional.
The target of experiment [2] is T1, Ubiquitin-activating enzyme e1, putative (Leishmania donovani (strain BPK282A1)) (UniProt E9BSI1).
T1 sequence (whole entry): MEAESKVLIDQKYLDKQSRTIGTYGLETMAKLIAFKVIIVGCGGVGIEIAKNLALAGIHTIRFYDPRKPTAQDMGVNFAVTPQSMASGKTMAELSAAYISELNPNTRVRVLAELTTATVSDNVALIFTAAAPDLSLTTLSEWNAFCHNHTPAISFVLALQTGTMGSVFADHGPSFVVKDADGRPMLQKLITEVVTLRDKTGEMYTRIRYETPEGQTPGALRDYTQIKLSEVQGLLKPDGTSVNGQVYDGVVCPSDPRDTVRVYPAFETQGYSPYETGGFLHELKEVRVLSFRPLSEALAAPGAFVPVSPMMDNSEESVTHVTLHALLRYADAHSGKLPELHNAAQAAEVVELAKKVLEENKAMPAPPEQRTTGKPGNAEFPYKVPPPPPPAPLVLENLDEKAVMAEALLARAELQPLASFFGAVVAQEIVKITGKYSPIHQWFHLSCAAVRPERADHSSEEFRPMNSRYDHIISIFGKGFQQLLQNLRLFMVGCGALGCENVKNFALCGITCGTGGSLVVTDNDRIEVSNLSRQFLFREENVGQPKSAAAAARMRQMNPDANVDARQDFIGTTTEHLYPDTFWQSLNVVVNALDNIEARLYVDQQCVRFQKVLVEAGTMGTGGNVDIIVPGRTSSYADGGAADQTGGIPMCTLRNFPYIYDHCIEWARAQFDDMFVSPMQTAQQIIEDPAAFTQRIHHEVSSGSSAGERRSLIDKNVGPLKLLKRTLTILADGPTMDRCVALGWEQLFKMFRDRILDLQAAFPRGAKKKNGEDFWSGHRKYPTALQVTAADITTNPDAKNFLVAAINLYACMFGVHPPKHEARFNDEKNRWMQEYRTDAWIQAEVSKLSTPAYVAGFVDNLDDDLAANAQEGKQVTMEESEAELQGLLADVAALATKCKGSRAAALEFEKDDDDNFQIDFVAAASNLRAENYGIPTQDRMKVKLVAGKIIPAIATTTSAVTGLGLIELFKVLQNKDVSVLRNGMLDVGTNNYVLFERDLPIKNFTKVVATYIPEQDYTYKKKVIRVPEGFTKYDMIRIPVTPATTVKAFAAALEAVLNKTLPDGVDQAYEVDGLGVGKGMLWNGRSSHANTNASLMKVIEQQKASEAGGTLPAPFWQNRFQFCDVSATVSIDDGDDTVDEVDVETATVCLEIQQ
Description: Leishmania donovani Ubiquitin Activating Enzyme (LdE1). The experiment is classed as functional. As to conditions: 30 µM.

Experiment [3] has as its target Sialic acid-binding Ig-like lectin 9 (Homo sapiens) (UniProt Q9Y336). Put plainly: Hs-Siglec9 ALPHAscreen SOP 20170721. As to conditions: 10 µM. On the technique in general: Alpha assays give light when donor and acceptor beads are brought close together.
For the next experiment, the system named is Trypanosoma cruzi. Description: Trypanosoma cruzi phosphomannomutase and mannose-1-phosphate guanylyltransferase assay. As to conditions: 10 µM. The experiment is classed as functional.
In experiment [4] the target is T2, Arginase-2, mitochondrial (Homo sapiens) (UniProt P78540).
T2 sequence (whole entry): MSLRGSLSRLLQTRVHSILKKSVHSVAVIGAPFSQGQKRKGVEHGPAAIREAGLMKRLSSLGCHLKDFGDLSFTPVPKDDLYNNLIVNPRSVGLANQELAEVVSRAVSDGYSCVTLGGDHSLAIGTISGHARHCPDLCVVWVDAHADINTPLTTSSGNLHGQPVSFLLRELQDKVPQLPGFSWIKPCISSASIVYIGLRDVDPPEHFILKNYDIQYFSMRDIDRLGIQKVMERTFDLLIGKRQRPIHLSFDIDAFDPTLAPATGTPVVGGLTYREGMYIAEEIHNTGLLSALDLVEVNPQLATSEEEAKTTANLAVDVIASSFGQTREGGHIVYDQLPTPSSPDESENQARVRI
Description: in vitro enzyme assay to detect the production of urea directly proportional to the activity of Arginase II. Further: in the data most compounds retested in dose-response had high values. The settings on record: 33.3 µM. Format: functional.

For experiment [5], the target named is T3, Proteasome subunit beta (Trypanosoma cruzi) (UniProt O96673).
T3 sequence (whole entry): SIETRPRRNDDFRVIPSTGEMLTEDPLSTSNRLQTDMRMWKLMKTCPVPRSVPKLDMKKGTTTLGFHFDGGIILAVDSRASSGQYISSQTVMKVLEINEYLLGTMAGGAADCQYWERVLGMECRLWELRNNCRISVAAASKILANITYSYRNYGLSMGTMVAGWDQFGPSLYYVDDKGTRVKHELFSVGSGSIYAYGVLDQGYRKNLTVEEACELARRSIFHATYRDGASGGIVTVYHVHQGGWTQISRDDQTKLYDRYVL
Description: Trypanosoma cruzi proteasome chymotrypsin-like activity (TcProtChymo) assay. Further: in the data most compounds retested in dose-response had high values. The experiment is classed as functional. The settings on record: 9.37 µM.

For a further experiment, the species on record is Homo sapiens. Description: To identify inhibition of the IFN signalling (Jak-Stat) pathway via expression of an eGFP reporter gene under the control of an IFN-stimulated response element (ISRE) containing MxA promoter. Format: functional. The settings on record: 30 µM. (A reporter such as luciferase makes a cellular process visible.)
The target in experiment [6] is T4, Tyrosyl-tRNA synthetase, putative (Trypanosoma cruzi (strain CL Brener)) (UniProt Q4DSP6).
T4 sequence (whole entry): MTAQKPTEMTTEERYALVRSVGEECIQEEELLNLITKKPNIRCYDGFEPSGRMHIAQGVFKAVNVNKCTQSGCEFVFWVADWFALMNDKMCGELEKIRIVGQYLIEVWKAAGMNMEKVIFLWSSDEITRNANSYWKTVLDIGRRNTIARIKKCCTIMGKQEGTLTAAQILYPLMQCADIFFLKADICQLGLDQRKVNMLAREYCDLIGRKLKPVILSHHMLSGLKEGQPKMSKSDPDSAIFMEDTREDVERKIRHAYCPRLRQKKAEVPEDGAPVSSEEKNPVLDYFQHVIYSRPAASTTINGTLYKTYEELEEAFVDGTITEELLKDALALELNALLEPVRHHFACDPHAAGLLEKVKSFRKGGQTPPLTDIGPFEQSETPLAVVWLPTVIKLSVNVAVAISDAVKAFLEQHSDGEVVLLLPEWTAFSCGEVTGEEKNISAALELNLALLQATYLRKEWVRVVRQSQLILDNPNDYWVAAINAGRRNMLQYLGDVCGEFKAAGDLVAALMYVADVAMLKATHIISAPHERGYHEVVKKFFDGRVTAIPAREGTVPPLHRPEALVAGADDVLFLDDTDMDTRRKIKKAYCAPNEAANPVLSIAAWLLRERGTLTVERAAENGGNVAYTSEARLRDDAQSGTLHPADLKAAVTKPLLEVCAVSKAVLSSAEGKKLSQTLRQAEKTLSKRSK
Description: Trypanosoma cruzi tyrosyl tRNA synthetase (TcYRS) _High Tyrosine SOP. Further: in the data most compounds retested in dose-response had high values. Format: functional. The settings on record: 30 µM.

The target of experiment [7] is T4, Tyrosyl-tRNA synthetase, putative (Trypanosoma cruzi (strain CL Brener)). Description: Trypanosoma cruzi tyrosyl tRNA synthetase (TcYRS) SOP. The settings on record: 30 µM. Format: functional.
In experiment [8] the target is Chromo domain-containing protein 1 (Saccharomyces cerevisiae (strain ATCC 204508 / S288c) (Baker's yeast)) (UniProt P32657). Put plainly: ScCHD-1 Enzyme Inhibition Assay. Further: in the data most compounds retested in dose-response had high values. Format: functional. As to conditions: 30 µM.
Chromo domain-containing protein 1 (Saccharomyces cerevisiae (strain ATCC 204508 / S288c) (Baker's yeast)), sequence (P32657 whole entry, the tested form may be a part): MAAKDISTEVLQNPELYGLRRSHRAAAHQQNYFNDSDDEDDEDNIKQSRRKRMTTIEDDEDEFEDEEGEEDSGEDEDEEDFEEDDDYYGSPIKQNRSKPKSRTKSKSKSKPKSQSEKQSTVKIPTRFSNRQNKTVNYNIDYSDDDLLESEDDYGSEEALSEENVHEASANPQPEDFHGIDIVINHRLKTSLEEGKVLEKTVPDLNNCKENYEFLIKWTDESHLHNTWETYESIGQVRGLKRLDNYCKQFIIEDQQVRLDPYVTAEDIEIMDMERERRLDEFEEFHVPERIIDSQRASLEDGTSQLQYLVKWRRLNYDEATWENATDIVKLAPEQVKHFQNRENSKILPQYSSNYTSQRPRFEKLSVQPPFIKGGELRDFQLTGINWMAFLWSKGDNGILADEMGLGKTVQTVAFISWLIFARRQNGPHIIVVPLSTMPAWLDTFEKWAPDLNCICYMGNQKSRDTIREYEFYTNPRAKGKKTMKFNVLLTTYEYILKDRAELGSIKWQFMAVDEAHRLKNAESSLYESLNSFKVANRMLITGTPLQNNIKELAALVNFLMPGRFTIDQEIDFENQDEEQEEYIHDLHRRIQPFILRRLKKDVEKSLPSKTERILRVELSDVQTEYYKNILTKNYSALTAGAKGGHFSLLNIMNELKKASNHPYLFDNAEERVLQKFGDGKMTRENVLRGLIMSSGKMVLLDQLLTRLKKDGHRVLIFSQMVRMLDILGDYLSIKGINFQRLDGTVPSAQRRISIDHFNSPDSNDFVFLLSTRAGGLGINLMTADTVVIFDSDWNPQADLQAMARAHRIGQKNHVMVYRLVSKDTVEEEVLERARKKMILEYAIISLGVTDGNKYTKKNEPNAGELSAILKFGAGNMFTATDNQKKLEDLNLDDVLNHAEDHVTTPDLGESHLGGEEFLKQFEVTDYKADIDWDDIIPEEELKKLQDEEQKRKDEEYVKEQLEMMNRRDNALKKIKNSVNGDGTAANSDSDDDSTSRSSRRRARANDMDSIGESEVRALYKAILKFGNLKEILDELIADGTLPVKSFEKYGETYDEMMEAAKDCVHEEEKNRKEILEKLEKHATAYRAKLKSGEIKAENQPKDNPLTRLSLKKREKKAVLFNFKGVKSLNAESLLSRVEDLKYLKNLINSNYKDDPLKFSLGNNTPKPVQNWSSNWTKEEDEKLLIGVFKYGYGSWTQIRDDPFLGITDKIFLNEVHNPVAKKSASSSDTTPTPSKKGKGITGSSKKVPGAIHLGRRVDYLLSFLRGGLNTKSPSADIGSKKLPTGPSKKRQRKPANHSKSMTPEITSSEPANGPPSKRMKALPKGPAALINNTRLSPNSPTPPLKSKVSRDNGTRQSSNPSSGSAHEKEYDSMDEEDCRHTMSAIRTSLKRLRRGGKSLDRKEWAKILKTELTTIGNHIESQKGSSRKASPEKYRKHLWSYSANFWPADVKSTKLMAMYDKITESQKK

Protein translocase subunit SecA (Escherichia coli (strain K12)), sequence (P10408 whole entry): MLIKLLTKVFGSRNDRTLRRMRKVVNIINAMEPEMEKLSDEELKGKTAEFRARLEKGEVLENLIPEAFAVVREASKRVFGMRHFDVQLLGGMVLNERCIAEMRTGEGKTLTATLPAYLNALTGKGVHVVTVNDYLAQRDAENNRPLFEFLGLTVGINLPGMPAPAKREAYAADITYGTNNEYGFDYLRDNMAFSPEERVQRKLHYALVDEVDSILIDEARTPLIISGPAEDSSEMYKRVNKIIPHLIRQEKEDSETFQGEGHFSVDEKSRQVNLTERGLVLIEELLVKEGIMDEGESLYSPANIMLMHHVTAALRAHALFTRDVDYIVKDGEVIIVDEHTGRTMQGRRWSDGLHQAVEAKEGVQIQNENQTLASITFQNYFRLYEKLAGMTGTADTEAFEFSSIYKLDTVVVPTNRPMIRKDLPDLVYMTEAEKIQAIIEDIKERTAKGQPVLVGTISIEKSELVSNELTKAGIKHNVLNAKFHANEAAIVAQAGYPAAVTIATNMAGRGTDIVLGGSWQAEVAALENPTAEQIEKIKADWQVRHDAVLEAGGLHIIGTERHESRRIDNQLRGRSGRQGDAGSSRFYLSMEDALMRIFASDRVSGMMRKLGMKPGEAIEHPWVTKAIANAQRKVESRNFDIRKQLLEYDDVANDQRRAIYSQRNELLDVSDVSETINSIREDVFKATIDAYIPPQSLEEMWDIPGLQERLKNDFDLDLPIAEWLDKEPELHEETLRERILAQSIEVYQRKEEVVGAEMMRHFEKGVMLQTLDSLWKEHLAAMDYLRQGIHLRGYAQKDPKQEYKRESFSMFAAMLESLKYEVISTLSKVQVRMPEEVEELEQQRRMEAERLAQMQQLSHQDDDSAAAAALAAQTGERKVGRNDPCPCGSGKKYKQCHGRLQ
Sialic acid-binding Ig-like lectin 9 (Homo sapiens), sequence (Q9Y336 whole entry): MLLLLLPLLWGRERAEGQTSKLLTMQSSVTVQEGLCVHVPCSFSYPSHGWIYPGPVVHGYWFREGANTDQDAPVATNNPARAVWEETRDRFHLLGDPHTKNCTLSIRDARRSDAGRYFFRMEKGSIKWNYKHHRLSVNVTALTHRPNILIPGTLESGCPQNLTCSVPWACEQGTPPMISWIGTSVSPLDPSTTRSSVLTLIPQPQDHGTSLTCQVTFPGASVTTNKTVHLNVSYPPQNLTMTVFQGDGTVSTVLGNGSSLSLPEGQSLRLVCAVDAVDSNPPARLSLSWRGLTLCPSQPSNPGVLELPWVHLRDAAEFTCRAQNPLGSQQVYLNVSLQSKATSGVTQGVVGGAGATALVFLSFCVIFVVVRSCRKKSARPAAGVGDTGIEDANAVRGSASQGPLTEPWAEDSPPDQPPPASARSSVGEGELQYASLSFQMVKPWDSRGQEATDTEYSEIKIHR

In the case of `CCc1nnc(CN2CCCC(c3cc(C(F)(F)F)[nH]n3)C2)o1` (stereo not given), the Percent Effect in experiment [1] is -0.463%; in experiment [2], 0%; in experiment [3] it was -0.304%; with Trypanosoma cruzi, -4.22%; in [4], 3.1%; in experiment [5] it was 15.3%. Moreover, the Percent Effect in the experiment filed under Homo sapiens was -7.26%; in experiment [6], 1.58%; in experiment [7], -2.56%; in experiment [8], -3.78%.

Regarding `Cn1cnc2c1CCN(Cc1cccc(C(N)=O)c1)C2`, the Percent Effect in [1] is -3.09%; in experiment [2], 7.69%; in [3] it was 3.32%; with Trypanosoma cruzi it was 0.657%; in experiment [4], 2.87%; in [5] it was -3.67%. Also, the Percent Effect was 7.29% in the experiment filed under Homo sapiens, -0.478% in [6], 13.2% in experiment [7] and 4.07% in [8].

Regarding `CCCNC(=O)c1cc2c(c3ccccc3n2C)n1C(=O)N(C)C`, the Percent Effect in experiment [1] is -4.26%; in experiment [2] it was -1.3%; in experiment [3] it was 2.88%; with Trypanosoma cruzi, -5.16%; in [4], 1.22%; in experiment [5], 9.62%. In addition, the Percent Effect is -12.8% in the experiment filed under Homo sapiens, 2.63% in experiment [6], 5.13% in [7] and -7.15% in [8].

On to `COCCc1ncc(CN2CCC(Oc3ccccc3C)CC2)cn1`, for which the Percent Effect in [1] is -2.3%; in [2], 17.3%; in experiment [3], 7.21%; in the experiment on Trypanosoma cruzi, 1.58%; in experiment [4], -0.443%; in [5], 12.6%. Also, the Percent Effect in the experiment listed under Homo sapiens was 7.38%; in experiment [6] it was 6.35%; in experiment [7], 20%; in experiment [8], -22.7%.

Regarding `N#Cc1cccc(N2CC3(CCN(C(=O)c4cccnc4)C3)CC2=O)c1` (stereo not given), the Percent Effect in [1] is -6.73%; in experiment [2] it was 9.09%; in [3], -3.3%; in the experiment on Trypanosoma cruzi it was -4.58%; in experiment [4] it was -3.64%; in experiment [5], 12.6%. The Percent Effect in the experiment filed under Homo sapiens is -1.73%; in experiment [6], 3.68%; in experiment [7] it was 15.4%; in experiment [8], -3.29%.

Take `CC(=O)N1CCC(c2cc(C(F)(F)F)n3ccnc3n2)CC1`: the Percent Effect in experiment [1] was -2.29%; in [2] it was 9.33%; in [3], -6.3%; in the experiment with Trypanosoma cruzi, 0.789%; in experiment [4], 0.443%; in [5], 16.1%. Moreover, the Percent Effect in the experiment filed under Homo sapiens was 6.98%; in experiment [6] it was 7.41%; in experiment [7], -25%; in experiment [8] it was -32.2%.

Regarding `CN(CC(=O)Nc1ccc(Br)cn1)C(=O)Cc1ccc(O)cc1`, the Percent Effect in experiment [1] was -6.43%; in experiment [2], -18.7%; in experiment [3] it was 0.45%; with Trypanosoma cruzi, 2.61%; in [4], -0.887%; in [5] it was 8.4%. Also, the Percent Effect in the experiment listed under Homo sapiens was 0.283%; in experiment [6] it was 3.68%; in experiment [7] it was -82%; in experiment [8], -5.7%.

With `CN(C)CC1CN(Cc2coc(-c3ccccc3Cl)n2)CCO1` (stereo not given), the Percent Effect in experiment [1] was -1.66%; in experiment [2] it was 13.3%; in experiment [3], -4.39%; in the experiment with Trypanosoma cruzi, -2.41%; in experiment [4], 2.66%; in experiment [5] it was 10.6%. For the same compound, the Percent Effect was 3.83% in the experiment listed under Homo sapiens, 0.526% in experiment [6], 5.13% in experiment [7] and -10.4% in experiment [8].

With `CC(C)(C)n1ncc2c1NC(=O)CC2c1ccsc1` (stereo not given), the Percent Effect was -1.95% in experiment [1]; 2.7% in experiment [2]; -2.29% in experiment [3]; -7.47% with Trypanosoma cruzi; 5.94% in experiment [4]; 13.2% in experiment [5]. Also, the Percent Effect in the experiment filed under Homo sapiens was 15.1%; in experiment [6], 4.79%; in experiment [7] it was 9.76%; in experiment [8] it was -1.82%.

For `Cc1ccc(NC2CCN(C(=O)c3n[nH]c4ccccc34)CC2)nn1`, the Percent Effect in [1] is -2.85%; in [2], 5.33%; in [3], 0.786%; in the experiment on Trypanosoma cruzi, -5.62%; in experiment [4], 3.55%; in experiment [5] it was -2.29%. Besides, the Percent Effect in the experiment filed under Homo sapiens was 12.2%; in experiment [6], 3.68%; in experiment [7] it was 5.13%; in [8] it was -6.5%.

Take `Cc1noc(Cl)c1CCC(=O)N1CCc2sccc2C1`: the Percent Effect is -5.38% in experiment [1]; 18.7% in experiment [2]; 4.18% in [3]; 0.201% in the experiment on Trypanosoma cruzi; -2.22% in experiment [4]; 22.8% in [5]. In addition, the Percent Effect in the experiment filed under Homo sapiens was 25.1%; in experiment [6], 5.79%; in experiment [7] it was 17.9%; in [8], -10.9%.

(Values after ChEMBL document CHEMBL3988442, “University of Dundee, Small-Polar-MMV Screening Library” (2021).)
